Inconclusive results are not listed. Active and inactive are the calls of the source. Calls follow the shape of the dose curve; as a rule, active = well fitted inhibition curve with a large enough effect; inconclusive = small, poorly fitted or top-dose-only effect; inactive = no such curve, though single readings can be large or run the other way.

This test in a line: S16 Schwann cell PMP22 intronic element firefly luciferase assay (AID 624032).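 Also: plate controls were DMSO for no effect and PTC124 positive control mean for full effect; nearly all actives have a fitted effect of over 30% in size.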 To be noted: S16 rat Schwann cells, PMP22 element FLuc, 24 h; series mostly up to 57.5 µM; activity change, negative = inhibition: at the top concentration. An outline of the steps: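 Rat S16 Schwann cells stably carrying firefly luciferase driven by a PMP22 intronic element, in 10% FBS, treated 24 h at 37 C. ONE-Glo luminescence normalized to PTC124 control and DMSO (0%); curves classed by r2, magnitude and activity.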
Take `Cc1cc(-n2nc3ccc(Cl)cc3n2)c(O)c(C(C)(C)C)c1`: the “activity change, negative = inhibition” value is 0.137% (inactive). `CN1C(C)(C)CCCC1(C)C`: the “activity change, negative = inhibition” value was 21.1% (inactive). As for `O=C(O)Cc1cn(-c2ccccc2)nc1-c1ccc(Cl)cc1`, the “activity change, negative = inhibition” value is -5.68% (inactive). The result for `O=c1[nH]c(=O)c2ccccc2o1` reads -1.71% (inactive); that for `CCCCCCCC(=O)OCC(O)CO` (configuration not stated), 0.0994% (inactive). For the molecule `O=C(O)c1ccccc1C(=O)Nc1ccc(S(=O)(=O)Nc2nccs2)cc1`, the “activity change, negative = inhibition” value was 9.16% (inactive). With `COC(=O)c1cccnc1`, the “activity change, negative = inhibition” value was 1.32% (inactive).

Regarding `CC(=O)Oc1cccc(C)c1`, the “activity change, negative = inhibition” value is -5.19% (inactive).

For the molecule `Cc1cccc(C(=O)O)c1O`, the “activity change, negative = inhibition” value is 21.6% (inactive). As to `COc1ccc(C(=O)NCc2ccc(OCCN(C)C)cc2)cc1OC`, the “activity change, negative = inhibition” value was -6.08% (inactive). In the case of `COc1ccc(Cc2cnc(N)nc2N)cc1OC`, the “activity change, negative = inhibition” value is 0.566% (inactive). As to `CC(=O)N[C@@H](Cc1ccc(O)cc1)C(=O)O`, the “activity change, negative = inhibition” value was 14.9% (inactive). As to `CC(C)CCOC(=O)c1ccc(N(C)C)cc1`, the “activity change, negative = inhibition” value is 209% (inactive).

As to `C[C@@H]1O[C@@H](OC[C@H]2O[C@@H](Oc3c(-c4ccc(O)c(O)c4)oc4cc(O)cc(O)c4c3=O)[C@H](O)[C@@H](O)[C@@H]2O)[C@H](O)[C@H](O)[C@H]1O`, the “activity change, negative = inhibition” value was 15.3% (inactive). Consider `O=C(O)c1ccccc1OP(=O)(O)O`, for which the “activity change, negative = inhibition” value is 40% (inactive).

Regarding `Cc1cc(C)c(NC(=O)CN(CC(=O)O)CC(=O)O)c(C)c1Br`, the “activity change, negative = inhibition” value was -3.15% (inactive). With `O=C1CC[C@@H](C(=O)O)N1`, the “activity change, negative = inhibition” value was -16.2% (inactive). As to `Cc1c(NC(C)C)c(=O)n(-c2ccccc2)n1C`, the “activity change, negative = inhibition” value was -2.17% (inactive).

Regarding `NC(=O)NS(=O)(=O)c1ccc(N)cc1`, the “activity change, negative = inhibition” value is 18.1% (inactive).

`OCC(O)CS` (configuration not stated): the “activity change, negative = inhibition” value was -7.86% (inactive). On to `CC(C(=O)O)c1ccc2c(c1)Cc1cccnc1O2` (configuration not stated), for which the “activity change, negative = inhibition” value was -30.5% (inactive). The result for `Nc1c2c(nc3c1CCC3)CCCC2` reads -4.05% (inactive). Take `CC(N)CCCC(C)(C)O` (configuration not stated): the “activity change, negative = inhibition” value is 24% (inactive).

`O=C(O)CCCc1ccccc1`: the “activity change, negative = inhibition” value is 2.87% (inactive). `CNCc1ccccc1`: the “activity change, negative = inhibition” value was -35.2% (inactive). On to `O=C(NCN1CCOCC1)c1cnccn1`, for which the “activity change, negative = inhibition” value is -16.5% (inactive).

Take `O=C(O)CNC(=O)c1ccccc1I`: the “activity change, negative = inhibition” value is -12.6% (inactive). The result for `Cc1onc(-c2ccccc2)c1-c1ccc(S(N)(=O)=O)cc1` reads -24.1% (inactive); that for `CC(C)CCCC(C)CCCC(C)CCCCC(C)CCCC(C)CCCC(C)C` (configuration not stated), -1.81% (inactive); that for `O=C(O)c1ccc[n+]([O-])c1`, 4.29% (inactive). `Cc1cccc(C)c1NC(=O)CC12CCCN1CCC2`: the “activity change, negative = inhibition” value was 2.81% (inactive).

For `C[C@@H]1CCC[C@H](C)N1`, the “activity change, negative = inhibition” value is -0.669% [at 25.7 µM] (inactive).

Values taken from PubChem BioAssay (NCATS).
